Results as given in PubChem BioAssay (NCI).
The panel holds about 83,000 compounds, 20% with a hit somewhere; the sample as a whole holds those more often.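 48-hour exposure, single concentration, 96-well plates; percent growth endpoint where 0 means no net growth. Active: below 10.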 A number with no mark means an inactive call. Calls of active or inactive are those of the source.

tested on: SF-295 CNS; assay: NCI-60 one-dose screen, 48 h (100 = growth as untreated, 0 = no growth, -100 = all killed); conditions: 10 µM unless noted

Structure (SMILES) | growth
CCN(CC)CCOc1ccc(C(=C(c2ccccc2)C2CCCC2)c2ccc(OCCN(CC)CC)cc2)cc1 | 60.6%
COC(=O)c1cccc(NC2=C(Cl)C(=O)c3nc(C)ccc3C2=O)c1 | 107%
COc1cc(/C=N\NC(=O)c2ccc3nc(-c4ccc(Br)cc4)[nH]c3c2)cc(OC)c1OC | 32.5%
NC1=NC2(CCCC2)N(c2ccc(S(=O)(=O)Nc3nccs3)cc2)C(N)=N1 | 104%
N#C/C(=N\Nc1ccc(F)cc1)C(=O)Nc1cc(-c2ccccc2)nn1-c1ccccc1 | 2.07% (active)
Cc1ccc(S(=O)(=O)c2nc(-c3ccc(F)cc3)oc2S(C)(=O)=O)cc1 | 95.4%
CC(O)c1cccc(/C(N)=N/C(N)=N/c2nc3ccccc3s2)c1 (centres undefined) | 86.7%
CCOc1cccc(/C(N)=N/C(N)=N/c2nc3ccccc3s2)c1 | 37.7%
O=C(CCl)Nc1ccc(NC(=O)c2cc(Cl)ccc2O)c(Cl)c1 | 83.6%
Clc1ccc(CSc2nnc(-c3ccc(Cl)cc3)n2-c2ccccc2)cc1 | 78.4%
CC(C)(C)OC(=O)NCc1ccc(CNc2c([N+](=O)[O-])cnc3ccccc23)cc1 | 33.4%
NS(=O)(=O)c1ccc(Nc2nc(N/N=C/c3ccc4c(c3)OCO4)nc(Nc3ccccc3)n2)cc1 | 64.5%
Cc1cc(=O)oc2cc(OCCCOc3ccc(/C=C/C(=O)Nc4ccc(Br)cc4)cc3)ccc12 | 95.1%
CNC(=O)c1cc(N2CCc3cc(NC(=O)Nc4ccc(N5CCOCC5)c(C(F)(F)F)c4)ccc32)ccn1 | -21% (active)
